The list is not random: actives were taken first. Their share in the collection is about 6.1%.
D1 antag = human D1 dopamine receptor antagonism. activity change, negative = inhibition, % at 10 µM. HEK293 TREx D1 cells, calcium flux, dopamine EC80; stronger effect = lower value. P21728. 360,000 compounds, 3.2% hits; in the data active means activity change below about -30%; further: on the % scale 0 is the no-effect control and ±100 the full control effect
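Kinetic fluorescence of a calcium dye serves as the read-out. D1-expressing Hek293 Trex cells, induced overnight at 30 C, are exposed to compound for 180 s before an EC80 dopamine addition, then read 180 s further.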
D3 ag = activates the human D3 dopamine receptor; max activation, %; AID 652048; D3R DiscoveRx beta-arrestin cells, luminescence, 90 min; 410,000 compounds, 0.58% hits; in the data active means max activation above about 30%; further: 0% is about no effect
Target sequence (P35462 whole entry, looked up): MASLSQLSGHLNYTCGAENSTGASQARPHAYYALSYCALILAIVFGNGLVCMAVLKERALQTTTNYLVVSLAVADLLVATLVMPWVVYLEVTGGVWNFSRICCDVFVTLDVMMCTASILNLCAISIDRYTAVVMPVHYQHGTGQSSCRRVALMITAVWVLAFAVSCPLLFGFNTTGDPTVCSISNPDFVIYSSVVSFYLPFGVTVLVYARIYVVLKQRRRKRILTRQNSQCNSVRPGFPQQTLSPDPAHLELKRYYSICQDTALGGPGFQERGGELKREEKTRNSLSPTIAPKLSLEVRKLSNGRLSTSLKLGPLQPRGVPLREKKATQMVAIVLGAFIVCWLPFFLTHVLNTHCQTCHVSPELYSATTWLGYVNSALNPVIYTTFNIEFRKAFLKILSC
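Cells at 1500/well, incubated overnight, then treated with pinned compounds (dopamine as control) for 90 min at 37 degrees C. DiscoveRx reagent added for 30 - 60 minutes at room temperature; luminescence read.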
D1 agonist = human D1 receptor agonism. P21728. HEK293 T-REx D1 cells, calcium flux, agonist mode. activation, % at 2 µM. 360,000 compounds, 1% hits; in the data active means activation above about 30%; further: 0% is about no effect
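Inducible HEK293 T-REx D1 cells, force-coupled to calcium signalling, were plated at 4000 cells/well with tetracycline and held overnight at 30 C. After no-wash calcium dye loading, compound-evoked calcium rise over 180 s flagged agonists.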
D1 PAM = human D1 dopamine receptor positive modulation; P21728; HEK293 TREx D1 cells, calcium flux, dopamine EC20 potentiation; potentiation, % at 10 µM; 360,000 compounds, 0.036% hits; AID 504651; in the data active means potentiation above about 30%; further: 0% is about no effect
DRD3 antagonist = blocks the human D3 dopamine receptor. AID 652054. P35462. D3R cells, DiscoveRx beta-arrestin luminescence, antagonist mode; stronger effect = lower value. max response, negative = inhibition, %. 360,000 compounds, 2.5% hits; in the data active means max response below about -50%; inconclusive means no clear call, values can overlap the other calls; further: on the % scale 0 is the no-effect control and ±100 the full control effect
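Cells expressing the human receptor were seeded at 1500 cells/well, incubated overnight at 37 degrees C in 5% CO2, then exposed to library compounds with dopamine controls for 90 minutes at 37 degrees C before luminescent detection.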
The depositor's hits bear a star; ? = inconclusive; nt = no result shown.

SMILES | D1 antag | D3 ag | D1 agonist | D1 PAM | DRD3 antagonist
CS(=O)(=O)N1CCC(C(=O)Nc2ccc(F)cc2)CC1 | 27.9 | -0.8 | 1.8 | -5.0 | -2.5
Cc1cc(C)c(OCCCCCn2ccnc2)c(C)c1 | -25.1 | 0.3 | 18.9 | -2.4 | 2.1
CCN(CC)S(=O)(=O)c1ccc(N2CCOCC2)c(NC(=O)c2cc(-c3ccccn3)nc3ccccc23)c1 | 3.8 | -4.0 | 0.6 | -6.8 | 31.1
CCCC(=O)N1CCC1(C)C(=O)Nc1ccc(C)c(C)c1 (centres undefined) | nt | -12.3 | nt | nt | 0.0
C=CCN1C(=O)/C(=C/c2ccc(O)c(OC)c2)S/C1=N/c1nccs1 | -2.6 | 5.2 | 129.7* | 6.7 | -17.1
O=C(CSc1nc(-c2ccccc2)nn1C(=O)c1ccccc1)Nc1cccc([N+](=O)[O-])c1 | -33.6* | -6.3 | 14.5 | -2.4 | -2.6
COc1ccc(C(NC(=O)/C=C/c2ccco2)c2ccc(OC)c(OC)c2)cc1OC | -6.9 | -5.4 | 3.0 | -4.2 | -55.6*
CCn1c(=O)n(CC)c2cc(N3CCCC3)c(NC(=O)c3ccccc3F)cc21 | -9.3 | -2.1 | -0.7 | -5.7 | 3.9
Cc1ccc(-n2nc(C(=O)O)nc2-c2ccccc2)cc1 | 0.9 | -8.0 | 2.9 | -2.5 | -51.1*
COc1cc(Nc2ncc3c(n2)CCN(Cc2cccc(C)c2)C3)cc(OC)c1 | 6.9 | -7.7 | 2.4 | 2.1 | nt
COc1cccc(CN(C)C(=O)c2cc(-c3ccc(F)cc3)nc3ccccc23)c1 | 13.9 | 11.0 | 0.6 | 9.4 | 55.1
COc1ccc(NC(=O)CCCNC(=O)Cn2cnc3sc(C)c(C)c3c2=O)cc1Cl | 5.1 | -1.6 | 3.5 | -3.8 | 8.7
O=C(Nc1ccn(CCCNC2CCN(Cc3ccccc3)CC2)c(=O)n1)OCc1ccccc1 | nt | -12.0 | nt | nt | -52.5*
Cn1c(=O)[nH]c(=O)c2c1nc1n2CCN1c1ccccc1 | 12.2 | 44.6* | -0.1 | -2.2 | nt
COc1ccc(-c2nc3ccc(Br)cn3c2Cc2ccsc2)cc1OC | nt | -11.2 | nt | nt | -16.1
COC(=O)CCN1CCC(c2cc(-c3cccc(C(F)(F)F)c3)n[nH]2)CC1 | -12.3 | -4.8 | 12.0 | -11.6 | 8.0
COc1cc(C2NC(=O)C(C#N)=C(S)N2c2ccccc2)ccc1OC(C)C (centres undefined) | -4.2 | -0.3 | -1.6 | -3.6 | -66.8*
Cc1cccc(C)c1-n1c(C)cc(/C=N/NC(N)=S)c1C | 0.9 | -10.1 | 2.1 | -4.3 | -83.9*
COc1cc(C=O)ccc1OCCCOc1ccccc1C(=O)O | -4.9 | 4.5 | 0.8 | -4.5 | -54.7*
CCC(C)(C)OC(=O)N[C@@H](Cc1c[nH]c2ccccc12)C(=O)N[C@@H](CCSC)C(=O)N[C@@H](CC(=O)O)C(=O)N[C@@H](Cc1ccccc1)C(N)=O | nt | 9.5 | nt | nt | nt
CC(=O)C[C@@H](O)CC(=O)[C@@H]1OC(=O)CCCCCCCCc2ccccc21 | nt | 22.7 | nt | nt | 27.7
NC(=O)c1cccn1Cc1ccccc1Cl | 6.5 | -0.2 | 5.8 | 1.4 | -76.7*
CCOC(=O)C1[C@H]2C(=O)N(C(C)c3ccc(OC)cc3)C[C@]23C=C[C@H]1O3 (some centres undefined) | -41.1* | 1.4 | -0.3 | 2.2 | 23.5
COc1ccc(OC)c(Nc2sc(C(=O)c3ccccc3)c(N)c2S(=O)(=O)c2ccccc2)c1 | -25.3 | 3.6 | 57.7* | -0.8 | nt
COc1ccc(NC(=O)CCCNC(=O)Cn2cnc3sc(C)c(C)c3c2=O)cc1OC | 7.8 | 31.1* | 1.9 | -3.1 | -1.2
SMILES | D1 antag | D3 ag | D1 agonist | D1 PAM | DRD3 antagonist
Cc1cc(Oc2ccc(=O)n(C)n2)nc(SCC(N)=O)n1 | 24.7 | 5.2 | 3.6 | -7.1 | 1.5
Cn1nc(-c2ccccc2)c2nc3ccccc3nc21 | 5.1 | 0.8 | 94.4* | 3.6 | ?
COc1ccc(C2C(C(=O)NCc3ccco3)c3ccccc3C(=O)N2C)cc1 (centres undefined) | -9.0 | -0.4 | -0.5 | -2.9 | 0.6
CC(=O)c1ccc(OCc2cc(C(=O)N3CCC[C@H]3CO)no2)cc1 | -24.6 | 2.1 | 3.3 | -3.1 | -15.1
COc1ccc(OC)c(CN2CCN(CCCc3ccccc3)C(CCO)C2)c1 (centres undefined) | 20.7 | -25.9 | -2.6 | -4.0 | -87.0*
CCCCNC(=O)COC(=O)c1cc(C)nc2ccccc12 | 0.5 | 16.1 | 3.1 | 8.0 | 21.4
COc1cccc(CN2CCN(CCc3ccccc3)C(CCO)C2)c1OC (centres undefined) | -9.2 | -5.7 | 1.6 | -2.4 | -9.0
COc1cccc(NC(=O)/C(C#N)=C\c2cn(Cc3ccc(Cl)cc3)c3ccccc23)c1 | -20.8 | -11.6 | 4.9 | 1.9 | nt
FC(F)(F)c1cccc(NC(=S)N2CCN(c3ccccn3)CC2)c1 | -30.5* | 6.2 | 4.0 | -3.1 | -106.3*
O=C(O)CC(NC(=O)c1cccc([N+](=O)[O-])c1)c1ccc2c(c1)OCO2 (centres undefined) | 8.1 | -5.3 | -0.3 | -6.8 | -9.7
Cc1cc2ccccc2n1CCNC(=O)c1ccc(S(=O)(=O)N2CCCCC2)cc1 | 27.9 | 2.2 | 60.8* | 2.6 | 8.3
COc1ccc(OCC(=O)NC2CC(=O)N(c3cccc(OC)c3)C2)cc1 (centres undefined) | nt | -9.7 | -2.1 | 2.3 | nt
CC(C)CCNc1nc(Nc2ccccc2)c2cnn(C)c2n1 | 5.3 | -15.7 | 3.1 | -0.1 | nt
CC(C)c1ccc(NC(=O)Nc2cc3sccc3n2C)cc1 | -36.8* | 1.5 | -3.3 | -1.5 | -29.7
C/C(=N\Nc1ccccc1[N+](=O)[O-])c1ccccc1O | 11.4 | 16.8 | 2.6 | 3.2 | 0.8
CN(Cc1ccccc1O)CC1CCCN(CCc2ccc(Cl)cc2)C1 (centres undefined) | -28.1 | -5.5 | 2.9 | -10.3 | -54.6*
Cc1cccc(N2CCN(C(=O)c3nn(C)c4c3CSc3ccccc3-4)CC2C)c1 (centres undefined) | -46.3* | 2.4 | 0.8 | -5.2 | nt
S=C(NCCN(C1CCCCC1)C1CCCC1)Nc1cccc(Cl)c1 | 11.1 | -38.5 | 30.5* | -4.5 | -102.0*
O=C(COC(=O)CC(c1ccccc1)c1ccccc1)NCc1ccc(Cl)cc1 | -34.0* | 6.3 | 28.7 | -5.9 | 17.1
O=C1Nc2c(Cl)cccc2C1=O | nt | -10.1 | nt | nt | ?
COC(=O)c1cc(=O)nc(NN=Cc2ccc(OC)cc2)s1 | nt | -5.3 | nt | nt | -4.1
OC(COc1ccc(CNCCc2ccc(C(F)(F)F)cc2)cc1)CN1CCCCC1 (centres undefined) | -37.5* | -12.1 | 34.5* | -3.0 | ?

High-throughput results deposited in PubChem by National Center for Advancing Translational Sciences (NCATS).
